# Source: PubChem BioAssay
# Calls of active or inactive are those of the source.
# Assays:
# [1] = target: Albumin (Bos taurus) (UniProt P02769); experiment: bovine serum albumin binders on microarray, profiling panel, artefact control for SMM control protein annotation, biochemical, small-molecule microarray, Alexa647 label, 635/667 nm fluorescence (AID 1118); details: BSA-A647 binding, fluorescence 635 nm, higher = more signal;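 further: score merges 667 nm emission intensity and signal-to-noise per printed compound spot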
# [2] = small-molecule microarray binders of probe aXIP, primary screen, biochemical, NeuroSMM set, 635/667 nm fluorescence (AID 1119); details: higher = more signal, called active from +8 up or from −8 down;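 further: probe is the protein aXip251-270 applied at 1 µg/mL to compound-printed slides; binding of probe to printed compounds measured as 667 nm fluorescence plus signal to noise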
# [3] = small-molecule binders of probe aNOTCH3, primary screen, biochemical, small-molecule microarray, 635/667 nm fluorescence (AID 1120); details: higher = more signal;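 further: probe is a biotin-tagged antibody raised against NOTCH3 rather than NOTCH3 protein; score merges spot fluorescence near 667 nm with spot signal to noise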
# [4] = small-molecule binders of probe aNOTCH2, primary screen, biochemical, small-molecule microarray, 635/667 nm fluorescence (AID 1121); details: higher = more signal;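 further: score merges feature fluorescence read at 667 nm with its signal to noise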
# [5] = target: Carbonic anhydrase 2 (Homo sapiens) (UniProt P00918); experiment: CAII small-molecule binders, profiling panel, biochemical, small-molecule microarray, Alexa647-labelled CAII (AID 1122); details: CAII-A647 binding fluorescence, higher = more signal
# [6] = COS7 lysate on small-molecule microarray, probe aHis, 635 nm (AID 1123); details: COS7 cell lysate, fluorescence, higher = more signal;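 further: z-score combines 667nm fluorescence intensity with signal-to-noise per printed compound spot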
# [7] = compound binding in COS7 lysate, probe aLAP1, primary screen, cell lysate, small-molecule microarray (AID 1124); details: probe aLAP1, fluorescence, higher = more signal;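 further: lysate comes from COS7 cells expressing LAP1 and is applied at 0.3 µg/mL; score merges spot fluorescence near 667 nm with signal-to-noise over triplicate slides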
# [8] = tested on: Sam68 (KHDRBS1); experiment: Sam68 small-molecule binders, primary screen, biochemical, small-molecule microarray, 635 nm fluorescence (AID 1125); details: small-molecule microarray binding, higher = more signal;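 further: score merges 667 nm channel intensity with signal to noise over triplicate slides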
# [9] = tested on: Chordin-like protein 2 (CHRDL2); experiment: CHRDL2 small-molecule binders, primary screen, biochemical, small-molecule microarray, 635 nm fluorescence (AID 1126); details: small-molecule microarray binding, fluorescence 635 nm; higher = more signal;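 further: printed compound slides probed with Chrdl2 protein at 4 µg/mL for 1 h at 4 C; score merges 667 nm emission intensity with signal to noise over three replicate slides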
# [10] = target: Concanavalin-A (Canavalia ensiformis) (UniProt P02866); experiment: ConA small-molecule binders, primary screen, artefact control for SMM control protein annotation, biochemical, small-molecule microarray, Alexa647 label, 635 nm (AID 1127); details: ConA-A647 binding fluorescence, higher = more signal;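 further: z combines 667 nm emission intensity with signal-to-noise across three replicate slides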
# [11] = anti-His antibody binders, primary screen, artefact control for SMM control protein annotation, biochemical, small-molecule microarray, 635 nm fluorescence (AID 1128); details: anti-His Alexa647 antibody binding, higher = more signal;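 further: score merges feature fluorescence with signal-to-noise for each printed compound spot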
# [12] = tested on: Human papillomavirus type 1a E7 protein (residues 1-88); experiment: HPV1a E7 small-molecule binders, primary screen, biochemical, small-molecule microarray, residues 1-88, 635 nm (AID 1129); details: small-molecule microarray binding, fluorescence 635 nm; higher = more signal
# [13] = target: Focal adhesion kinase 1 (Homo sapiens) (UniProt Q05397); experiment: small-molecule microarray binders of FAK, primary screen, biochemical, 635/667 nm fluorescence, BSA, DTT (AID 1130); details: PTK2 binding, 635 nm fluorescence, higher = more signal;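 further: composite of spot emission at 667 nm and signal to noise over triplicate slides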
# [14] = tested on: Fibrinogen (Alexa647-labelled); experiment: fibrinogen binders on compound microarrays, profiling panel, artefact control for SMM control-protein annotation, biochemical, small-molecule microarray, 635/667 nm fluorescence (AID 1131); details: fibrinogen-A647 binding fluorescence, higher = more signal;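 further: z-score merges 667 nm fluorescence with per-spot signal-to-noise over triplicate slides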
# [15] = target: Follistatin (Homo sapiens) (UniProt P19883); experiment: follistatin binders on small-molecule microarrays, primary screen, biochemical, small-molecule microarray, 635/667 nm fluorescence (AID 1132); details: FST binding, 635 nm fluorescence, higher = more signal
# [16] = target: Fibroblast growth factor 2 (Homo sapiens) (UniProt P09038); experiment: FGF2 binders on small-molecule microarrays, primary screen, biochemical, small-molecule microarray, 635/667 nm fluorescence (AID 1133); details: small-molecule microarray binding, FGF2, fluorescence 635/667; higher = more signal
# [17] = mitochondrial membrane potential change in A549 cells, profiling panel, cell-based, JC-1 fluorescence, basal, 24 h, 100 nL (AID 1138); details: higher = more signal;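 further: A549 lung adenocarcinoma cells under basal conditions with no added stimulus; test concentration not given here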
# [18] = tested on: Lefty1; experiment: Lefty1 binders on small-molecule microarrays, primary screen, biochemical, small-molecule microarray, 635/667 nm fluorescence (AID 1139); details: small-molecule microarray binding, fluorescence 635/667; higher = more signal
# [19] = tested on: wheat germ agglutinin (Triticum aestivum), Alexa647-labelled; experiment: wheat germ agglutinin binders on compound microarrays, profiling panel, artefact control for SMM control-protein annotation, biochemical, small-molecule microarray, 635/667 nm fluorescence (AID 1140); details: WGA-A647 binding, 635 nm fluorescence, higher = more signal;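 further: score merges 667 nm feature emission with signal to noise over triplicate slides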
# [20] = target: Luciferin 4-monooxygenase (Photinus pyralis) (UniProt P08659); experiment: firefly luciferase enzyme inhibitors, primary screen, biochemical, luminescence, purified enzyme, 2006 set (AID 1141); details: SteadyGlo luminescence, 30 min, higher = more signal, called active from +8 up or from −8 down;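 further: cell-free assay with purified firefly luciferase at 100 ng per well in PBS; test concentration not given here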
# Luciferin 4-monooxygenase (Photinus pyralis), sequence (P08659 whole entry, looked up): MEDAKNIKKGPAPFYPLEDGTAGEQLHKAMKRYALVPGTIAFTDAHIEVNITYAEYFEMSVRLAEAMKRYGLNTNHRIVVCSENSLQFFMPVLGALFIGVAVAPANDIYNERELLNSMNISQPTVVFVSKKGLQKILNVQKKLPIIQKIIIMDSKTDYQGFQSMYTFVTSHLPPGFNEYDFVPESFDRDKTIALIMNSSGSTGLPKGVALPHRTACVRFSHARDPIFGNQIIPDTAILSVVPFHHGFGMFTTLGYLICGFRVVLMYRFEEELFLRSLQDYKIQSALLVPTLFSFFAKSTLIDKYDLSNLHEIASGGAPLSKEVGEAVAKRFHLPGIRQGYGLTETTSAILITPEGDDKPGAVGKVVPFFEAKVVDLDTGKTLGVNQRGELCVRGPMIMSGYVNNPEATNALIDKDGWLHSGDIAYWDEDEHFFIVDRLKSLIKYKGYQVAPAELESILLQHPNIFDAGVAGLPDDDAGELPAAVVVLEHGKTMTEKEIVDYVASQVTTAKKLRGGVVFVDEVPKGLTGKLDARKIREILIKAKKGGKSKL
# Concanavalin-A (Canavalia ensiformis), sequence (P02866 whole entry, looked up): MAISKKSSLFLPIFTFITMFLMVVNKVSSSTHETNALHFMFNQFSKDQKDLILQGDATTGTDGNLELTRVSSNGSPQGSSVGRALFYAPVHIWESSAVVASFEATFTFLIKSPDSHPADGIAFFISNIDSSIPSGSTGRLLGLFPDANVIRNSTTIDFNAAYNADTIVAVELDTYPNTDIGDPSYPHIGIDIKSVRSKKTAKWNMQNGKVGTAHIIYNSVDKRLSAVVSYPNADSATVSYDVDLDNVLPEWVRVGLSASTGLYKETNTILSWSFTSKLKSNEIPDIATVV
# Albumin (Bos taurus), sequence (P02769 whole entry, looked up): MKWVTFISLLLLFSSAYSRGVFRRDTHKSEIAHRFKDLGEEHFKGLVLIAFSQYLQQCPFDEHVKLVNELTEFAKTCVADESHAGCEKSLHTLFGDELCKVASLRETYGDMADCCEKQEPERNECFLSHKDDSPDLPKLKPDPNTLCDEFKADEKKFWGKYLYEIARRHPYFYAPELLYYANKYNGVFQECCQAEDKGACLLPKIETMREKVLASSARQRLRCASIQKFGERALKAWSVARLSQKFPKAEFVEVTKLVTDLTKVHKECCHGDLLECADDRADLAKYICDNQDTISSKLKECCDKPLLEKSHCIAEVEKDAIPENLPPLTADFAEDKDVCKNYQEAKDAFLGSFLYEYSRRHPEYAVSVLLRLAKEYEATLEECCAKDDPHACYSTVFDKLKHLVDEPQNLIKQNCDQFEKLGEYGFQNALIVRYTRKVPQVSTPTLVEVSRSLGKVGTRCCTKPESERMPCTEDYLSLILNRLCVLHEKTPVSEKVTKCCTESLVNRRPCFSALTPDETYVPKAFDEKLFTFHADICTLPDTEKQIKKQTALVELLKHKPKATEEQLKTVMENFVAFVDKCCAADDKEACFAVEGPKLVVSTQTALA
# Focal adhesion kinase 1 (Homo sapiens), sequence (Q05397 whole entry, looked up): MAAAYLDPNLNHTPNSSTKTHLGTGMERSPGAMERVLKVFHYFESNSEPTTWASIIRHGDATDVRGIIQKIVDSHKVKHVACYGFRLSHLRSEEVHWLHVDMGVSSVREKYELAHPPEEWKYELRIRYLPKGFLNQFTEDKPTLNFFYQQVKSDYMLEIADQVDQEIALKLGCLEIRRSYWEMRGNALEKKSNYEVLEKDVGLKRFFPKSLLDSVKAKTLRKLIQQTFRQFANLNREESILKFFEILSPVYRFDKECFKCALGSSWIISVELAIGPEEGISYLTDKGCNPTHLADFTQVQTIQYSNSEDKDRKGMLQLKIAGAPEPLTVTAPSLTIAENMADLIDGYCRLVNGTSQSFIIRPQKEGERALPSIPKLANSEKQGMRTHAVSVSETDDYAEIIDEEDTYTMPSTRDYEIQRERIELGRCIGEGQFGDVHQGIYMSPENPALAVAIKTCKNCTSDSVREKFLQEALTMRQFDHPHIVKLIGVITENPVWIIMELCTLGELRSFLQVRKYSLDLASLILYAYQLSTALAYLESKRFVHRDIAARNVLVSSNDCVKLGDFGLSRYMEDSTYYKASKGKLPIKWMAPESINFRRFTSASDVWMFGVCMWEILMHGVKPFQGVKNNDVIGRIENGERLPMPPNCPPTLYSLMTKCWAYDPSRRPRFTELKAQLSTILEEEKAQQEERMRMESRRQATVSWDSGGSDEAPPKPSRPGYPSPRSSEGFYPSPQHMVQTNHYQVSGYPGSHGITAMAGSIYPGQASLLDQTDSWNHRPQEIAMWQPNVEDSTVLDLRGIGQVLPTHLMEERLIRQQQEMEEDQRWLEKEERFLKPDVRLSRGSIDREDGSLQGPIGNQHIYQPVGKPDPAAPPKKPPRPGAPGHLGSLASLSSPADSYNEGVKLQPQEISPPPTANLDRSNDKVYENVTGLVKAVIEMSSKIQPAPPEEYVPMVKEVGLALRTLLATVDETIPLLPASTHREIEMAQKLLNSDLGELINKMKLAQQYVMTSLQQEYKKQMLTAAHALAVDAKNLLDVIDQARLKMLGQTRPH
# Fibroblast growth factor 2 (Homo sapiens), sequence (P09038 whole entry, looked up): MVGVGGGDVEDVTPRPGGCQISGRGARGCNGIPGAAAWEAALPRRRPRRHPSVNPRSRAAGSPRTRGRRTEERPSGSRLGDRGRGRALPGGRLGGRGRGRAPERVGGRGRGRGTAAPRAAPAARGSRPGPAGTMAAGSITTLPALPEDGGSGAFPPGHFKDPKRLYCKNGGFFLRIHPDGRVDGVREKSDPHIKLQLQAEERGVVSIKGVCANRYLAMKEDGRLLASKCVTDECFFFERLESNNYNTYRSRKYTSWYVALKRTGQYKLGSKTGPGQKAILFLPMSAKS
# Follistatin (Homo sapiens), sequence (P19883 whole entry, looked up): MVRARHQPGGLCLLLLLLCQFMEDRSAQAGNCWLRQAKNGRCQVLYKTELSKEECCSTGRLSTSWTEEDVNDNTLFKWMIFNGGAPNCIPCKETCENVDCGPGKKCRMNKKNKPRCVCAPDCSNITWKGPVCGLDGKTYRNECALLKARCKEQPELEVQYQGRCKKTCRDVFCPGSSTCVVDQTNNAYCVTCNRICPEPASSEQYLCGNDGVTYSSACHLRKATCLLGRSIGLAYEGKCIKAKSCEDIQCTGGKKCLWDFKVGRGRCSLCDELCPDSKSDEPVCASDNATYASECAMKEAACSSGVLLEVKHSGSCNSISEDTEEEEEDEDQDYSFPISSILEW
Compound,composite z-score [1],composite Z-score [2],composite z-score [3],composite z-score [4],composite z-score [5],composite z-score [6],composite z-score [7],composite z-score [8],composite z-score [9],composite z-score [10],composite z-score [11],composite z-score [12],composite z-score [13],composite z-score [14],composite z-score [15],composite z-score [16],z-score [17],composite z-score [18],composite z-score [19],z-score [20]
COCCOC(=O)N1C(=O)[C@@]2(c3cc(C#CCNC(N)=O)ccc31)[C@H](C(=O)Nc1nc3ccccc3s1)[C@H]1C(=O)O[C@H](c3ccccc3)[C@H](c3ccccc3)N1[C@@H]2c1ccc(OCCO)cc1,-0.28,-0.335 (inactive),0.0952,0.0949,0.382,0.481,0.422,1.1,1.34,0.994,-0.187,0.669,0.346,0.901,1.36,1.08,-2.31,0.9,0.677,-2.41 (inactive)
O=C(OCc1ccccc1)C1=CCC2c3[nH]c4ccccc4c3C(=O)C1N2S(=O)(=O)c1ccccc1[N+](=O)[O-] (stereo not given),0.994,0.0421 (inactive),0.6,0.285,0.777,2.61,0.335,1.06,-0.328,0.996,1.28,1.26,-0.134,0.906,1.11,0.491,-2.71,0.5,0.743,0.895 (inactive)
C=CCC(OC(C)=O)[C@@H]1[C@@H](N(Cc2ccc(-c3ccccc3)cc2)C(=O)c2ccc(-c3ccccc3)cc2)c2cc(OCCCO)ccc2N1C(=O)Cc1ccc2ccccc2c1 (stereo not given in full),0.108,-0.316 (inactive),-0.0057,-0.213,0.002,0.522,-0.0155,0.621,0.156,-0.288,1.13,-0.0959,-0.0802,0.51,0.456,-0.275,0.857,0.211,0.0685,-0.785 (inactive)
COc1ccc(C#Cc2ccc3c(c2)[C@]2(C(=O)N3)[C@H](C(=O)Nc3nc4ccccc4s3)[C@H]3C(=O)O[C@H](c4ccccc4)[C@H](c4ccccc4)N3[C@@H]2c2ccc(O)cc2)cc1,0.835,0.257 (inactive),1.29,0.158,0.406,2.65,0.641,1.31,0.172,1.12,0.973,1.24,0.289,0.997,1.38,0.882,-2.22,1.72,1.18,0.0616 (inactive)
NC(=O)NCC#Cc1ccc2c(c1)[C@]1(C(=O)N2)[C@H](C(=O)Nc2nc3ccccc3s2)[C@H]2C(=O)O[C@H](c3ccccc3)[C@H](c3ccccc3)N2[C@@H]1c1ccccc1OCCO,0.46,1.24 (inactive),1.1,0.0196,0.39,2.83,1.14,1.18,0.277,1.08,0.678,0.759,0.997,0.764,1.22,0.624,-2.46,1.34,1.1,-0.921 (inactive)
O=C1C[C@@](C(=O)NCC(F)(F)F)(c2ccc([N+](=O)[O-])cc2)[C@@H](c2ccc(CO)cc2I)N1C1CCCCC1,0.365,0.004 (inactive),0.03,-0.0394,0.437,2.22,-0.0164,1.23,0.189,0.676,0.226,1.25,0.466,0.9,1.05,1.26,1.8,0.394,0.834,0.59 (inactive)
CCOC(=O)C[C@H]1[C@H](OC(=O)c2ccc(C(=O)c3ccccc3)cc2)[C@@H](NC(=O)CC(C)C)c2cc(OCCCO)ccc2N1C(=O)c1ccc2ccccc2n1,0.577,-0.86 (inactive),0.206,-0.114,0.232,1.21,0.323,1.29,0.448,1.12,1.35,1.21,0.0174,0.989,1.15,0.94,1.78,1.36,0.61,0.103 (inactive)
C=CCOC(=O)[C@H]1[C@@H]2C(=O)O[C@@H](c3ccccc3)[C@@H](c3ccccc3)N2[C@@H](c2ccc(OCCOC(=O)[C@H]3C[C@H]4C(=O)N[C@@H](CCCC[N+](C)(C)C)C(=O)N4[C@H]3c3ccc(O)cc3)cc2)[C@]12C(=O)Nc1ccc(I)cc12,-0.763,1.88 (inactive),0.191,0.0482,-0.141,0.502,-0.432,1.11,1.11,0.401,1.24,1.08,0.38,-0.154,1.38,1.14,0.694,1.27,0.0577,-0.666 (inactive)
CN1C(=O)C2C=CC(C(O)C#Cc3ccccc3)N(N3CCCCC3)C2C1=O (stereo not given),0.268,1.04 (inactive),1.15,0.519,0.798,0.19,1.3,-0.156,0.111,0.82,2.14,0.392,-0.381,0.933,0.718,0.756,0.534,-0.418,1.3,-1.69 (inactive)
COCCOC(=O)N1C(=O)[C@@]2(c3cc(C#Cc4ccc(OC)cc4)ccc31)[C@H](c1ccc(O)cc1)N1[C@H](c3ccccc3)[C@H](c3ccccc3)OC(=O)[C@H]1[C@@H]2C(=O)N1CCc2cc(OC)c(OC)cc2C1,0.595,0.536 (inactive),0.327,-0.0877,0.117,0.75,0.16,1.28,0.252,1.12,0.744,0.7,1.02,0.935,1.02,0.413,-0.734,0.785,0.555,0.644 (inactive)
